IL-2 act – qHTS of IL-2 Activators; activation, % (series mostly up to about 46 µM); hit rate 0.065% among 360,000; IL-2 activation reporter assay, cell-based qHTS; stimulated with anti-CD3/CD4/CD28 beads; in transgenic mouse T cells; in the data active = activation above about 50%; inconclusive = mostly about 30% to 49%; note: 0% is about no effect
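Readout is EGFP and DsRed signal by fluorescent plate cytometry after 18 h at 37 degrees C. Transgenic mouse T cells (750/well) received compound for 60 min before bead stimulation (anti-CD3, anti-CD4, anti-CD28); memory T cells served as non-tolerant control.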
BRCA1 expr act – qHTS Assay to Identify Small Molecule Activators of BRCA1 Expression | MCF7-BRCA1-FFLuc reporter, luminescence, 48 h; response scale: scaled: vehicle 0%, 10 µM genistein 100% | Potency, µM (doses to about 46.1 µM), for inactives: at the top dose activation, most hits filed as activators | hit rate 1.1% among 380,000 | AID 624202, 2012; note: potency is the fitted concentration of half-maximal effect; nearly all actives have a fitted effect of over 80% in size
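First, MCF7-BRCA1-FFLuc cells (2000/well) attach for 2 h; next, compounds are pin-added and incubated 48 h at 37 °C; finally, luciferase reagent is added and luminescence read after 15 min.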
RXFP1 agonist – qHTS Assay for Agonists of the Relaxin Receptor RXFP1; HEK293T-RXFP1 cAMP TR-FRET, 30 min; response scale: percent of porcine relaxin response, buffer zero; Potency, µM (series often up to 57.5 µM), without a hit: top-dose activation, most hits filed as activators; hit rate 0.3% among 370,000; AID 2676, 2010; note: potency is the fitted concentration of half-maximal effect; % is set by controls: 0 for no effect and ±100 for the full control effect; nearly all actives have a fitted effect of over 60% in size
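HEK293T cells stably expressing RXFP1 were pretreated with the PDE4 inhibitor Ro 20174, exposed to compounds for 30 min at 37C, lysed, and cAMP was read by TR-FRET. Data normalized to buffer (basal) and 29 nM porcine relaxin (100%).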
Giardia kill – Small Molecules that selectively kill Giardia lamblia: qHTS; Giardia lamblia trophozoite viability; activity change, % at 7.66 µM, hits read low; hit rate 0.15% among 340,000; in the data active = activity change below about -80%; inconclusive = between about -30% and that limit;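 note: parasites exposed to compound for two days anaerobically before the ATP read; % is set by controls: 0 for no effect and ±100 for the full control effect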
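Anaerobic 48 hrs incubation at 37 deg C of 100 trophozoites/well with test compounds; ATPLite 1-Step luminescence, 15-30 min RT, reports cellular ATP as viability.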
RXFP1 antagonist – qHTS Assay for Antagonists of the Relaxin Receptor RXFP1; activity change, negative = inhibition, % at 57.5 µM; hit rate 0.59% among 350,000; HEK293-RXFP1, relaxin-stimulated cAMP HTRF, 30 min; stronger effect = lower value; AID 1259400, 2018;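 active = activity change of -60% or lower, but not beyond a set lower limit; inconclusive = change between -60% and -40%, or beyond the set limit; inactive = change above -40%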; note: % is set by controls: 0 for no effect and ±100 for the full control effect
NPSR antag – qHTS Assay for Antagonists of the Neuropeptide S Receptor: cAMP Signal Transduction; CHO-NPSR cells, cAMP TR-FRET, antagonist mode; Potency, µM (highest dose often 38.3 µM), inactives show at the top dose activity change, negative = inhibition, actives largely listed as inhibitors; hit rate 1% among 220,000; Q6W5P4; note: potency is the fitted concentration of half-maximal effect; % is set by controls: 0 for no effect and ±100 for the full control effect; nearly all actives have a fitted effect of over 50% in size
Target sequence (Q6W5P4 whole entry, looked up): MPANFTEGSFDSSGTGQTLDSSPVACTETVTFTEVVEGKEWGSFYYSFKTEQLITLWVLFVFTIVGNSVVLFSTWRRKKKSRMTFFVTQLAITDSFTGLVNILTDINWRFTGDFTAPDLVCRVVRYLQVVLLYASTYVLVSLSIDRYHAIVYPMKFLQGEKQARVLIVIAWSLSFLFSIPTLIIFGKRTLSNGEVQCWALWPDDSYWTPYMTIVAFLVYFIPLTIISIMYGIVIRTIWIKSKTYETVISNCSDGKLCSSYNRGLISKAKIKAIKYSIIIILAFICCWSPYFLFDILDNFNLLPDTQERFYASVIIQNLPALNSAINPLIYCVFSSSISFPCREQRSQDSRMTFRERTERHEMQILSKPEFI
* = called active by the depositor; ? = inconclusive; nt = not tested or not shown; [ ] = another dose, or the depositor's remark. Only some compounds are listed: those with a hit (about 1.9% of all), similar ones and a draw of the others. Unless noted, calls come from the whole dose curve; as a rule, active = well fitted curve in the direction sought with a large enough effect; inconclusive = small, poorly fitted or top-dose-only effect, or another doubt; inactive = no such curve, though single readings can be large; an effect the other way counts as inactive or inconclusive.

SMILES	IL-2 act	BRCA1 expr act	RXFP1 agonist	Giardia kill	RXFP1 antagonist	NPSR antag
N/C(=N\C(=S)Nc1ccc2c(c1)OCO2)c1ccccc1	0.9	4.47µM*	nt	nt	nt	nt
CCC(=O)c1ccc(OCC(O)Cn2nnc3ccccc32)cc1 (stereo not given)	-3.6	10µM*	1.1%	2.4	4.0	-7.3%
COCc1nc(-c2ccc(-c3ccccc3)nc2OC)no1	-1.0	10µM*	-1.5%	-5.6	3.8	?
CCOC(=O)/C(C#N)=C\c1ccc(CC)s1	0.3	25.3%	0.4%	-13.5	4.8	-14.0%[46.1 µM]
O=C(Nc1ccc2c(c1)OCO2)c1c(F)cccc1F	3.8	4.47µM*	1.3%	8.8	17.4	-10.6%[46.1 µM]
N/C(=N\N=C\c1ccc(Cl)cc1)N/N=C/c1ccc(Cl)cc1	nt	nt	nt	nt	-32.3	nt
CC(CCc1ccccc1)NC(=O)c1ccccc1Cl (stereo not given)	-2.5	21.5%	1.5%	-9.9	-74.0*	nt
CCOC(=O)[C@H](CCc1ccccc1)N[C@@H](C)C(=O)N(CC(=O)O)C1Cc2ccccc2C1	nt	nt	nt	nt	-4.6	nt
Cc1ccc(S(=O)(=O)N(C)CCN(C)c2nc(-c3cccs3)nc3ccccc23)cc1	nt	10.0%	nt	10.1	nt	nt
CN(C)c1ccc(C=Nc2cnc3ccccc3c2)cc1	nt	26.6%	nt	nt	nt	nt
C1=Cc2ccccc2/C1=C/c1ccc2c(c1)OCO2	nt	58.5%	nt	nt	nt	nt
Cc1cc(C)nc(NC(=O)/C=C/c2ccc(Cl)cc2Cl)c1	-1.0	6.31µM*	-3.8%	-16.1	nt	?
Cn1c(NCc2ccc(Cl)cc2)nc2ccccc21	-0.9	4.47µM*	0.4%	-14.3	-19.5	5.4%
CCc1ccc(-n2nnc(-c3nc(-c4ccc(C)cc4)no3)c2N)cc1	nt	nt	0.1%	nt	1.3	nt
Cc1cccc(/C=N/N2CCN(c3ccccc3)CC2)c1	-0.3	?	0.3%	-1.2	-1.9	2.9%
COc1ccc(NCc2nc3ccccc3n2C)cc1	-0.2	3.98µM*	-1.2%	-7.0	5.1	nt
CCOC(=O)c1ccc(NC(=O)Nc2ccccn2)cc1	0.1	5.01µM*	-2.6%	-15.0	-4.0	-8.1%
CCOC(=O)c1cc(=O)c2c(OCC(COc3cccc4oc(C(=O)OCC)cc(=O)c34)OC(=O)[C@@H](N)CCCCN)cccc2o1	nt	nt	nt	nt	33.6	nt
CCCCN1C(=O)/C(=C/C=C2/CC(C)(C)CN2C)SC1=S	20.7	10µM*	-0.9%	-6.5	-3.1	-50.3%
O=C(NCCCCc1ccccc1)c1nn(-c2ccccc2F)nc1CO	nt	nt	-4.6%	nt	-66.1*	nt
CC[C@H](C)NC(=O)c1ccc(Cn2c(=S)[nH]c3c([nH]c4ccc(OC)cc43)c2=O)cc1	-0.2	-8.7%	3.5%	9.9	-64.1*	5.0%
CC1(C)OC(=O)C2(Cc3ccccc3N3CCCC32)C(=O)O1 (stereo not given)	nt	33.0%	nt	-11.0	nt	nt
O=[N+]([O-])c1cc(Cl)ccc1-c1nc(-c2ccccc2)no1	-0.3	2.82µM*	0.9%	-23.5	-4.1	-9.8%
Cc1ccc(/C=N/N2CCN(c3ccccc3)CC2)cc1	-3.1	12.6µM*	0.6%	-10.5	-8.2	10.6%
Cc1cccc(-n2c(SCC(=O)Nc3ccccc3C)nc3c(oc4ccccc43)c2=O)c1	nt	nt	-0.9%	nt	3.0	nt
SMILES	IL-2 act	BRCA1 expr act	RXFP1 agonist	Giardia kill	RXFP1 antagonist	NPSR antag
Cc1ccc(NC(=O)Nc2cccnc2)cc1Cl	-1.6	12.6µM*	-0.6%	-5.5	-0.5	nt
CC(C)C(NC(=O)C1CCCCC1)C(=O)Nc1ccc2c(c1)OCCO2 (stereo not given)	-4.3	4.47µM*	1.7%	-5.8	-2.8	-4.3%[46.1 µM]
CCCCN1C(=O)C(O)(c2c(C)[nH]c3ccccc23)c2cc(Br)ccc21 (stereo not given)	nt	nt	-0.2%	nt	-103.1*	nt
O=C(CSc1nnc(-c2ccco2)c(-c2ccco2)n1)c1ccccc1	-1.0	-32.7%	27.4%	-6.3	-96.8*	5.2%
O=C(Nc1nccs1)c1ccc(NC(=O)c2ccco2)cc1	6.5	5.01µM*	-0.9%	-13.3	-9.2	-13.7%[46.1 µM]
CCCc1cc(=O)n2[nH]c(-c3ccc(C)cc3)cc2n1	0.2	1.41µM*	2.3%	-11.1	-6.3	2.8%[46.1 µM]
COc1cc(OC)cc(-c2noc(-c3csc([C@H]4C[C@H](O)[C@@H](CO)O4)n3)n2)c1	0.1	3.16µM*	nt	nt	nt	nt
COc1ccc2[nH]c(CN3CCC(CO)(CCOc4ccccc4)CC3)c(C)c2c1	-0.8	-48.6%	-2.1%	8.4	-70.5*	?
Cc1ccccc1N1CC(c2nc3ccccc3n2Cc2ccc(Br)cc2)CC1=O (stereo not given)	nt	-35.3%	-0.3%	nt	nt	nt
CCc1nnc(NC(=O)CN2CCC(O)(c3ccccc3OC)CC2)s1	0.4	-4.3%	0.2%	-4.0	11.7	-1.5%[46.1 µM]
O=C(NN=Cc1ccccc1O)c1cccc([N+](=O)[O-])c1	-0.6	-112.0%	nt	-1.3	-9.8	nt
COc1ccc(-c2noc(CSc3nnc(-c4ccc(Cl)cc4)n3C)n2)cc1OC	nt	4.1%	-3.5%	nt	nt	nt
COc1ccc(-c2nc3ccccn3c2Nc2ccccc2C)cc1	nt	4.3%	nt	2.9	nt	nt
Clc1ccc(OCCSc2ncccn2)cc1	-3.6	11.2µM*	1.0%	8.0	-1.9	5.1%[46.1 µM]
CCSc1nnc(NC(=O)c2ccc3c(c2)OCO3)s1	-2.5	?	2.7%	?	-19.4	-3.3%[46.1 µM]
Cc1cccc(OC(C)C(=O)Nc2ncn[nH]2)c1 (stereo not given)	nt	nt	-0.8%	nt	0.4	nt
CC(C)(O)C#Cc1ccc(C(=O)NC2CCCCC2)s1	2.1	11.2µM*	-1.3%	-11.3	-5.9	8.1%
CN(c1ccccc1)c1ccc(/C=C/[N+](=O)[O-])cc1	4.3	-7.0%	0.3%	13.3	-107.5*	?
COc1cccc(COc2ccc3c(C)cc(=O)oc3c2)c1	-7.0	2.82µM*	0.8%	-6.9	-9.8	nt
Cc1ccc(-c2noc(-c3cccs3)n2)cc1	-1.4	-2.5%	-0.7%	1.0	11.3	9.4%[46.1 µM]
Cc1ccc(NC(=O)C(Cc2ccccc2)n2cccc2)cc1C (stereo not given)	nt	nt	-0.3%	nt	?	nt
Cc1nn(CC(=O)c2ccccc2Cl)c(C)c1[N+](=O)[O-]	5.6	10µM*	0.8%	-14.7	-1.8	-22.2%
CCSc1nnc(Nc2ccc(C)cc2)s1	-1.4	10µM*	-0.1%	5.3	-4.5	-3.3%[46.1 µM]
